# Laboratory results: PubChem BioAssay AID1159506 (National Center for Advancing Translational Sciences (NCATS), 2015)
# Over roughly 59,000 sequences, the read-out has its median near -0.00055; the lowest 2% begin near -2. This excerpt belongs to a sample that is enriched for the lowest values.
# Assay: Identification of proteins required for the processing of the EWS-FLI1 nascent transcript;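 also: robust z of luciferase light less the median z of siRNAs with the same seed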
# Conditions: TC32 Ewing sarcoma NR0B1-luc vs CMV-luc (EWS-FLI1 target promoter against control promoter), 48 h; screened at 20 nM (by protocol)
# In short: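 Parallel TC32-NR0B1-luc and TC32-CMV-luc reverse transfections with 20 nM siRNA in RPMI-1640/10% FBS, luciferase measured 48 h later. Seed-adjusted z-scores from normalized, z-score-MAD transformed data; AllStars negative and siGL4 controls on each plate.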
row,Sequence,seed-corrected z-score
1,UAUAGCGAAGGGACAAACC against LRRTM3,0.0787
2,UAGAUCACCAAGCCCUUCC against EFNB1,-0.0268
3,UCAGAGCACAGAUCGGGAC against DUSP2,0.227
4,UACACUUUCAAAAUCUCUC against ZNF845,0.844
5,AUAGAAUCUAGGGAAAUAG against HBD,1.15
6,UGUUUCGUAAACAUUCACC against FUT10,-0.285
7,UGUAGUGACAUCUCCGCCU against MCFD2P1,0.515
8,AUAUUGUUUAGCUCCACGG against MASP1,0.285
9,UACUCUAUCCGCUGUGCCC against RCC2,-0.853
10,UUCUUGAUGAUCUUUAGCU against LONP1,0.0484
11,AUAGCAAUCAUAUUCACGG against LIG4,-0.537
12,UAGGUAACUAUUUCUUCUC against CHURC1,1.33
13,UAAACUUCCCUUUAAAAAC against IRF8,-0.00875
14,UGUACAAGAAGUCAUAAGC against DSE,-0.289
15,AACCGAUUCAUGACCACCG against AQP5,0.51
16,UAAGCAGUAGAGUUAGUUC against LINC01249,0.231
17,UGAACGUCCCGUCUGAGUG against SCT,-0.424
18,UAAGUUGUGAUGAUAGGUU against ZNF98,-0.0973
19,UAGUUGGUGAGGAUCACGG against REN,-0.578
20,UGACUAAGAACUGUAUCCC against CC2D2B,-2.16
21,UUCUGGAUUCUGGGCAUCG against IFI6,-0.197
22,AAUCAUGCCCUUUUUGUGG against FPR2,-2

row,Sequence,seed-corrected z-score
1,UUCUGGAUUCUUGACCGCU against KRBOX4,0.0382
2,UUGGGUGCAAGAAUGUCCA against CHTF18,-2.47
3,UACUCUUCCAACGACAGGC against UQCC2,0.919
4,AUGGGUUCCAGCAACAAUC against TMEM65,0.797
5,UAUAGGCACGCUGCUAUUC against DIRC2,-2.73
6,AUACUGGAUAUCAUAGUUC against ARG2,-2.32
7,AAUGGGUCUACCUUGUUGG against PSMC5,-1.78
8,UCUCCUAUAGGACCUGUGC against MGAM,-0.17
9,AAUGAUUGCACUAAUCUUC against IK,-3.4
10,AUUUGGACCAGUAUGCUUC against HNRNPH1,-2.98
11,UUAAGACAUAUCCUGGUGC against YY1AP1,-2.26
12,UUCUGAUGUAUGUUGAGCC against ZNF350,-4.18
13,UUCUUUAAGUCAAAGUUUC against FEZF2,-1.32
14,UCAGGUACGACUUUCGAUA against C1orf109,-1.21
15,UAUAGGUAAGGAUUUCUGC against KRTAP9-2,-0.397
16,UUCCAGGAUACUUUAAUCC against PON1,-0.178
17,UCUUAGACCCUGGAGGUGG against TBRG4,-0.178
18,UGCAUCUUCUCUUAUGUGC against C16orf90,-1.02
19,UCUUCGGUCAUGAAUGAGG against TAT,-0.586
20,AGCUUGAUCAUUCUAGUGC against FLJ36777,0.325
21,UACAUGAGCCUUGAUCUGG against FAU,1.08
22,UUGUUUGCAGGUUCUACUU against DDX19B,-0.121

row,Sequence,seed-corrected z-score
1,UUCUGUCCCAUAAAUAGAG against TMEM207,-0.0552
2,UGGGUAUUUGAUCUUGUCG against LZTR1,-1.37
3,UCUGUGAAAAUCUUCCACG against ZNF174,0.076
4,UCACUGAUUCUAGAUGAUG against SPIN3,-0.422
5,UAUUGAUGCUGCAUGACCC against ITGAM,0.677
6,UGCUUUAUUAUUAAUGGAC against PABPC3,-0.79
7,UGACGUACCAGCACUGCGU against ADM2,-13.6
8,UCUGAUUCCGCUUCUGAGC against SIGLEC10,0.63
9,AGAUCAAUUAGUAAUCCUC against CHM,-0.298
10,UCCGAAAGCACCACGAUGA against SIGIRR,0.222
11,UAUUUCACGUCGAUAGAGC against TMEM106B,-2.63
12,UCCGCUUUAACCCUGCUUC against PRDM2,-0.723
13,AUACUGGACACUCUUGCCG against RNF5,-2.86
14,UCGGAUUGAUCUGUUAUGG against CFAP54,-1.05
15,AAUUUAAUAGUGUUUGUGC against PLPP4,0.11
16,UACAAUAAAAGAAGCAUCU against PIGY,0.157
17,UAGGCAAAAACAGUCCACC against B3GNT8,-0.0844
18,UUCUGAAUCAAAGUUGUUC against CBLN1,0.758
19,UCUGGUUUUAGUAUUCUUA against NBEAL1,-0.389
20,UUAUGAUCCAGGUAGAGGA against INHBE,0.817
21,UAAGCUGCGUGUUUUUAUC against TRIM14,-2.45
22,UUUAUUUAGACUUAUGAUC against PTH,-2.27
